Results published in PubChem BioAssay (Tox21).
Inconclusive results are not listed. The source made the active and inactive calls. Unless noted, calls come from the whole dose curve; as a rule, active = well fitted curve in the direction sought with a large enough effect in the repeat runs; inconclusive = weak or mixed curves; inactive = no such curve, though single readings can be large; an effect the other way counts as inactive or inconclusive.

Experiments:
[1] = A CellTox Green Cytotoxicity Assay to monitor cytotoxicity in HEK293 cells - 32 hour (AID 1224881); note: nearly all actives have a fitted effect of over 40% in size
Method in brief: (§1)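 Cytotoxicity was tracked continuously in HEK293 cells by a DNA-binding dye excluded from viable cells. Compounds were transferred in DMSO 5 h after seeding; fluorescence was recorded at intervals up to 40 h.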

[2] = A CellTox Green Cytotoxicity Assay to monitor cytotoxicity in HepG2 cells - 0 hour (AID 1224882); note: nearly all actives have a fitted effect of over 35% in size
Method in brief: (§2)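 Real-time, homogeneous cytotoxicity readout: dead-cell DNA staining by CellTox Green in HepG2 monolayers, fluorescence measured at timed intervals up to 40 h of continuous compound exposure.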

[3] = A CellTox Green Cytotoxicity Assay to monitor cytotoxicity in HepG2 cells - 32 hour (AID 1224883); note: nearly all actives have a fitted effect of over 50% in size
Method in brief: as §2

[4] = A CellTox Green Cytotoxicity Assay to monitor cytotoxicity in HEK293 cells - 8 hour (AID 1224884); note: nearly all actives have a fitted effect of over 35% in size
Method in brief: as §1

[5] = qHTS RealTime-Glo MT Cell Viability Assay in HepG2 cells - 16 hour (AID 1224885); note: nearly all actives have a fitted effect of over 50% in size
Method in brief: (§3)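 Compound treatment began 5 h after plating HepG2 cells (600/well) with NanoLuc luciferase and prosubstrate. Plates stayed at 37 C for 40 h; luminescence was captured at six time points, 0 h through 40 h.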

[6] = qHTS RealTime-Glo MT Cell Viability Assay in HEK293 cells - 24 hour (AID 1224886); note: top concentration of the series differs between compounds; nearly all actives have a fitted effect of over 50% in size
Method in brief: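 Quantitative high-throughput screen of the Tox21 10K library in HEK293: cells and RealTime-Glo reagents plated together, compound added at 5 h, luminescence monitored through 40 h at 37 C.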

[7] = qHTS RealTime-Glo MT Cell Viability Assay in HEK293 cells - 8 hour (AID 1224887); note: top concentration of the series differs between compounds; nearly all actives have a fitted effect of over 50% in size
Method in brief: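 Nonlytic bioluminescent viability monitoring. HEK293 at 600 cells/well with reagent; 5 h settle; compound transfer by pintool; plates held at 37 C and read at set time points.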

[8] = A CellTox Green Cytotoxicity Assay to monitor cytotoxicity in HEK293 cells - 16 hour (AID 1224888); note: nearly all actives have a fitted effect of over 35% in size
Method in brief: as §1

[9] = qHTS RealTime-Glo MT Cell Viability Assay in HepG2 cells - 0 hour (AID 1224889); note: nearly all actives have a fitted effect of over 50% in size; note: potency is the fitted concentration of half-maximal effect
Method in brief: as §3

[10] = A CellTox Green Cytotoxicity Assay to monitor cytotoxicity in HepG2 cells - 8 hour (AID 1224890); note: nearly all actives have a fitted effect of over 45% in size
Method in brief: as §2

[11] = qHTS assay to identify small molecule antagonists of the estrogen receptor alpha (ER-alpha) signaling pathway using the BG1 cell line in the presence of 0.1 nM 17-beta-estradiol - cell viability counter screen (AID 1259241); note: nearly all actives have a fitted effect of over 40% in size
Method in brief: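 CellTiter-Fluor read (30 min, 37C) on ER-alpha/ERE-luc VM7Luc4E2 cells; 22 hr compound treatment; agonist 0.1 nM E2 final; same-well multiplex.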

[12] = qHTS assay to identify small molecule antagonists of the androgen receptor (AR) signaling pathway using the MDA cell line in the presence of 0.5 nM R1881 - cell viability counter screen (AID 1259242); note: nearly all actives have a fitted effect of over 45% in size
Method in brief: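 Cytotoxicity toward MDA-kb2 cells is measured by CellTiter-Fluor live-cell protease fluorescence after 16 hr compound exposure at 37C in the presence of 0.5 nM R1881 stimulator.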

[13] = biological target: Androgen receptor (Homo sapiens) (UniProt P10275); test: qHTS assay to identify small molecule antagonists of the androgen receptor (AR) signaling pathway using the MDA cell line in the presence of 0.5 nM R1881 (AID 1259243); note: nearly all actives have a fitted effect of over 50% in size
Chain of Androgen receptor (Homo sapiens) (P10275 whole entry, looked up): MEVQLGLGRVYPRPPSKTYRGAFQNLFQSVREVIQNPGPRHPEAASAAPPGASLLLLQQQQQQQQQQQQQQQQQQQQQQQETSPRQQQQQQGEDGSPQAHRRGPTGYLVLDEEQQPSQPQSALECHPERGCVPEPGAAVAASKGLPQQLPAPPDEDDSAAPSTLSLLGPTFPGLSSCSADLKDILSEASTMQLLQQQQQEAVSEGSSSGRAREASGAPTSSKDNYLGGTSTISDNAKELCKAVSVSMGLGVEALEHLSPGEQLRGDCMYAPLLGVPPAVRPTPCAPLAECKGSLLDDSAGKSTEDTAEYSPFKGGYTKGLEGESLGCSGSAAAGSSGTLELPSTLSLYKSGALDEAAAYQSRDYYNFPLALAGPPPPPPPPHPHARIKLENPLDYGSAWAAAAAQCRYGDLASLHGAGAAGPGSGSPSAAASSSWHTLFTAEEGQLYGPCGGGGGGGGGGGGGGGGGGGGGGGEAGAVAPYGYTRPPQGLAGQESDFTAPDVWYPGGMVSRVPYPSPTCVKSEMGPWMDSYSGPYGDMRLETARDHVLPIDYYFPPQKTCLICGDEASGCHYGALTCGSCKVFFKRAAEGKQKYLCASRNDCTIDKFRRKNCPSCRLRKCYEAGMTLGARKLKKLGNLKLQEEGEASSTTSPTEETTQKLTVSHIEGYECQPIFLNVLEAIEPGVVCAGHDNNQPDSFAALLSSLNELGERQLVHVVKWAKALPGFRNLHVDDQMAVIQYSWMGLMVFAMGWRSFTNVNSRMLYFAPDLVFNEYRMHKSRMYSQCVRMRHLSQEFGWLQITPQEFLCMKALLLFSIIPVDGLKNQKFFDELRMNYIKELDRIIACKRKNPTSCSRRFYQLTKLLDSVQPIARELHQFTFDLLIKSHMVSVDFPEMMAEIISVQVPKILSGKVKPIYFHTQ
Method in brief: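 Steps: seed MDA-kb2 cells, incubate 5 hr at 37C; pin-transfer compounds in DMSO; add R1881 to 0.5 nM final; incubate 16 hr; add ONE-Glo, wait 30 min at room temperature; read luminescence.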

[14] = biological target: Estrogen receptor (Homo sapiens) (UniProt P03372); test: qHTS assay to identify small molecule antagonists of the estrogen receptor alpha (ER-alpha) signaling pathway using the BG1 cell line in the presence of 0.1 nM 17-beta-estradiol (AID 1259244); note: nearly all actives have a fitted effect of over 50% in size
Chain of Estrogen receptor (Homo sapiens) (P03372 whole entry, looked up): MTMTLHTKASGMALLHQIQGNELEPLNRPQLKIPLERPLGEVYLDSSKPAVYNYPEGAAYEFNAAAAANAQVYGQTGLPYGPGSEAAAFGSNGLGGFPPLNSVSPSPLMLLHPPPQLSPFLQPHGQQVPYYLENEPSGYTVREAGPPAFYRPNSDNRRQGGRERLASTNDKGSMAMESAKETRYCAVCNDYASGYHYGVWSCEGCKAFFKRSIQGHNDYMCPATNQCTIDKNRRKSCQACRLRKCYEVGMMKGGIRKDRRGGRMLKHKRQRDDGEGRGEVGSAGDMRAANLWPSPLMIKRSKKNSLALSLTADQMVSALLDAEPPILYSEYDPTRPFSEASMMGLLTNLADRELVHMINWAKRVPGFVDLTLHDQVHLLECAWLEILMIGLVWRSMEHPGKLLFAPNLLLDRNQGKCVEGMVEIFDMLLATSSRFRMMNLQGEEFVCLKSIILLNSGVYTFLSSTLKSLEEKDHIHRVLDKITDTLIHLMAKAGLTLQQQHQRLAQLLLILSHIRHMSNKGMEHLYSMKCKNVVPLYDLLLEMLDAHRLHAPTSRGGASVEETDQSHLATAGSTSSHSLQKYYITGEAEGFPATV
Method in brief: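 After 5 days in hormone-depleted medium (charcoal-stripped serum, no phenol red), VM7Luc4E2 cells were seeded, incubated 24 h, then co-treated with compound and 0.1 nM (final) estradiol for 22 h before luminescence detection.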

[15] = qHTS assay to identify small molecule phospholipidosis (PLD) inducers (AID 1259344; active = well fitted curve in the direction sought with a large enough effect; an effect the other way counts as inactive or inconclusive)
Method in brief: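 Phospholipidosis is scored by imaging LipidTOX-stained pits in HepG2 cells exposed to compound for 24 h at 37 C; pit counts and integrated intensities per well and per cell serve as outputs.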

[16] = qHTS assay to identify small molecule HDAC inhibitors (AID 1259364); note: top concentration of the series differs between compounds; nearly all actives have a fitted effect of over 45% in size
Method in brief: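 Homogeneous cell-based luminescent assay of endogenous class I/II HDAC activity; HCT-116 cells, 2 h compound exposure, 30 min HDAC-Glo development at RT.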

[17] = qHTS assay to identify small molecule HDAC inhibitors - cell viability counter screen (AID 1259365)
Method in brief: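 To flag cytotoxic hits, 1,500 wild-type HCT-116 cells per well, plated the day before, receive test compounds for 2hr at 37 C before CellTiter-Glo reagent and a luminescence read.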

[18] = qHTS assay to identify small molecule agonists of the sonic hedgehog signaling (Shh) pathway - cell viability counter screen (AID 1259366); note: nearly all actives have a fitted effect of over 50% in size
Method in brief: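 Fluorescence from CellTiter-Fluor reports live cells in this counter screen. NIH/3T3-derived Gli1-Luc reporter cells receive test compounds for 24hr at 37C; reagent goes in at 23hr.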

[19] = qHTS assay to identify small molecule antagonists of the sonic hedgehog signaling (Shh) pathway - cell viability counter screen (AID 1259367); note: nearly all actives have a fitted effect of over 55% in size
Method in brief: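 Cells: 3T3 Gli1-Luc, 2,000/well, 4 hr pre-incubation. Compounds in DMSO, then conditioned medium. Incubation 24 hr, 37C, 5% CO2. CellTiter-Fluor at 23 hr, 1 hr, fluorescence.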

[20] = qHTS assay to identify small molecule agonists of the sonic hedgehog signaling (Shh) pathway (AID 1259368; calls by dose curve;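 note: NIH/3T3-derived 3T3Gli1-Luc cells carrying a stable Gli1-driven firefly luciferase reporter; series mostly up to about 92 µM; nearly all actives have a fitted effect of over 15% in size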)
Method in brief: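 Steps: seed 3T3 Gli1-Luc cells, incubate 4 hr at 37 C, pin-transfer compounds in DMSO alongside a positive control, incubate 24 hr, add luciferase detection reagent, wait 30 min at room temperature, read luminescence.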
% is set by controls: 0 for no effect and ±100 for the full control effect.

CCO[C@H](Cc1ccc(OCCc2ccc(OS(C)(=O)=O)cc2)cc1)C(=O)O
inactive: Potency [1] | Potency [2] | Potency [3] | Potency [4] | Potency [5] | Potency [6] | Potency [7] | Potency [8] | Potency [9] | Potency [10] | Potency [11] | Potency [12] | Potency [13] | Potency [14] | Potency [15] | Potency [16] | Potency [17] | Potency [18] | Potency [19]

CCO[Si](CCCCl)(OCC)OCC
inactive: Potency [1] | Potency [2] | Potency [3] | Potency [4] | Potency [5] | Potency [6] | Potency [7] | Potency [8] | Potency [9] | Potency [10] | Potency [11] | Potency [12] | Potency [14] | Potency [17] | Potency [18] | Potency [19] | outcome [20]

C/C(=C(\CCOP(=O)(O)O)SC(=O)c1ccccc1)N(C=O)Cc1cnc(C)nc1N
inactive: cytotoxicity increase [1] -7.02% [at 6.97 µM] | cytotoxicity [2] 4.51% [at 6.97 µM] | cytotoxicity increase [3] -0.701% [at 6.97 µM] | cytotoxicity increase [4] -3.85% [at 6.97 µM] | activity change, negative = cytotoxic [5] 1.38% [at 6.97 µM] | activity change, negative = cytotoxicity [6] 2.35% [at 6.97 µM] | activity change, negative = cytotoxicity [7] 3.68% [at 6.97 µM] | activity change [8] -2.42% [at 6.97 µM, active compounds read high] | activity change, negative = cytotoxicity [9] 4.53% [at 6.97 µM] | cytotoxicity increase [10] 0.403% [at 6.97 µM] | activity change, negative = cytotoxicity [11] -4.04% [at 8.39 µM] | viability change, negative = cytotoxic [12] 2.34% [at 8.39 µM] | activity, negative = inhibition [13] 2.6% [at 8.39 µM] | activity change, negative = inhibition [14] 5.19% [at 8.39 µM] | Potency [15] | activity change, negative = inhibition [16] -1.49% [at 8.39 µM] | activity change, negative = cytotoxicity [17] 6.82% [at 8.39 µM] | viability change, negative = cytotoxic [18] -1.58% [at 8.39 µM] | viability change, negative = cytotoxic [19] 0.0493% [at 8.39 µM] | activity change [20] 0.138% [at 8.39 µM]

NCc1ccccc1Sc1ccccc1CO
inactive: Potency [1] | Potency [2] | Potency [3] | Potency [4] | Potency [5] | Potency [6] | Potency [7] | Potency [8] | Potency [9] | Potency [10] | Potency [11] | Potency [12] | Potency [13] | Potency [14] | Potency [15] | Potency [16] | Potency [17] | Potency [18] | Potency [19] | outcome [20]

Cc1ncc(CO)c(C=O)c1O
inactive: Potency [1] | Potency [2] | Potency [3] | Potency [4] | Potency [5] | Potency [6] | Potency [7] | Potency [8] | Potency [9] | Potency [10] | Potency [11] | Potency [12] | Potency [14] | Potency [15] | Potency [16] | Potency [17] | Potency [18] | Potency [19] | outcome [20]

O=C(O)c1ccco1
inactive: Potency [1] | Potency [2] | Potency [3] | Potency [4] | Potency [5] | Potency [6] | Potency [7] | Potency [8] | Potency [9] | Potency [10] | Potency [11] | Potency [12] | Potency [14] | Potency [16] | Potency [17] | Potency [18] | Potency [19] | outcome [20]

CCN(CC)CCNC(=O)c1cc(Br)c(N)cc1OC
inactive: Potency [1] | Potency [2] | Potency [3] | Potency [4] | Potency [5] | Potency [6] | Potency [7] | Potency [8] | Potency [9] | Potency [10] | Potency [11] | Potency [12] | Potency [14] | Potency [16] | Potency [17] | Potency [18] | Potency [19] | outcome [20]

c1cc(CCCc2ccncc2)ccn1
inactive: Potency [1] | Potency [2] | Potency [3] | Potency [4] | Potency [5] | Potency [6] | Potency [7] | Potency [8] | Potency [9] | Potency [10] | Potency [11] | Potency [12] | Potency [14] | Potency [16] | Potency [17] | Potency [19] | outcome [20]

c1ccc(-c2ccccn2)nc1
inactive: Potency [1] | Potency [2] | Potency [3] | Potency [4] | Potency [5] | Potency [6] | Potency [7] | Potency [8] | Potency [9] | Potency [10] | Potency [11] | Potency [12] | Potency [13] | Potency [14] | Potency [16] | Potency [17] | Potency [18] | Potency [19] | outcome [20]

CCCCCCCCCOS(=O)(=O)O
inactive: Potency [1] | Potency [2] | Potency [3] | Potency [4] | Potency [5] | Potency [6] | Potency [7] | Potency [8] | Potency [9] | Potency [10] | Potency [11] | Potency [12] | Potency [14] | Potency [16] | Potency [18] | Potency [19] | outcome [20]

CCCC(=O)Nc1ccc(O)c(C(C)=O)c1
inactive: Potency [1] | Potency [2] | Potency [3] | Potency [4] | Potency [5] | Potency [6] | Potency [7] | Potency [8] | Potency [9] | Potency [10] | Potency [11] | Potency [12] | Potency [14] | Potency [17] | Potency [18] | Potency [19] | outcome [20]

O=C(O)CNCC(=O)O
inactive: cytotoxicity increase [1] 4.03% [at 6.97 µM] | cytotoxicity [2] -10.6% [at 6.97 µM] | cytotoxicity increase [3] -4.58% [at 6.97 µM] | cytotoxicity increase [4] -1.38% [at 6.97 µM] | activity change, negative = cytotoxic [5] -0.86% [at 6.97 µM] | activity change, negative = cytotoxicity [6] -8.06% [at 6.97 µM] | activity change, negative = cytotoxicity [7] -7.77% [at 6.97 µM] | activity change [8] 2.15% [at 6.97 µM, active compounds read high] | activity change, negative = cytotoxicity [9] -5.44% [at 6.97 µM] | cytotoxicity increase [10] 3.91% [at 6.97 µM] | activity change, negative = cytotoxicity [11] 0.833% [at 8.39 µM] | viability change, negative = cytotoxic [12] -0.633% [at 8.39 µM] | activity, negative = inhibition [13] -3.67% [at 8.39 µM] | activity change, negative = inhibition [14] -6.61% [at 8.39 µM] | activity change, negative = inhibition [16] 10.7% [at 8.39 µM] | activity change, negative = cytotoxicity [17] -5.53% [at 8.39 µM] | viability change, negative = cytotoxic [18] 1.7% [at 8.39 µM] | viability change, negative = cytotoxic [19] 3.32% [at 8.39 µM]

C[C@@H]1C[C@H]2O[C@@]3(O[C@@H]2C(C)(C)O)[C@H](O)[C@@]2(C)[C@@H]4CC[C@H]5C(C)(C)[C@@H](O[C@@H]6OC[C@@H](O)[C@H](O)[C@H]6O)CC[C@@]56C[C@@]46CC[C@]2(C)[C@@H]13
inactive: Potency [1] | Potency [2] | Potency [3] | Potency [4] | Potency [5] | Potency [6] | Potency [7] | Potency [8] | Potency [10] | Potency [11] | Potency [12] | Potency [13] | Potency [14] | Potency [16] | Potency [18] | Potency [19] | outcome [20]
active: Potency [9] 2160 nM
